Holding throughout (assay): NCI-60 one-dose screen, 48 h (100 = growth as untreated, 0 = no growth, -100 = all killed)
Common to all, as to conditions: 10 µM

The subject of assay [1] is EKVX NSCLC.
In assay [2] the test system is SN12C renal.
Assay [3] relates to UO-31 renal.
The subject of assay [4] is TK-10 renal.
In assay [5] the test system is ACHN renal.
Assay [6] relates to CAKI-1 renal.
For assay [7], the system named is A498 renal.
In assay [8] the test system is CCRF-CEM leukemia.
Assay [9] relates to MOLT-4 leukemia.
The subject of assay [10] is SR leukemia.

Molecules are shown by their SMILES. About 83,000 compounds went through this panel and 20% of them were active in at least one assay; those are over-represented in the sample as a whole.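 Method: cells in 96-well plates; compound added at one concentration; 48 h incubation; percent growth measured; values under 10 scored active.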 Values without a mark were called inactive. Activity calls are given as the source filed them.

`Cc1ccc(-c2nc(/C=C3/C(=O)N(C)c4ccc(F)cc43)c3ccccn23)cc1`: the growth in assay [1] is 98.1%; in [2], 96.1%; in assay [3] it was 85.8%; in [4], 128%; in [5] it was 88.5%; in assay [6] it was 105%. Moreover, the growth in assay [7] is 95.9%; in assay [8], 111%; in assay [9] it was 100%; in [10], 97.5%.

For the compound `Cc1ccc(CC#N)cc1C`, the growth is 87.8% in assay [1]; 105% in assay [2]; 94.4% in [3]; 107% in [4]; 94.6% in assay [5]; 45.3% in assay [6]. Also, the growth in [7] was 136%; in assay [8] it was 128%; in assay [9], 93.9%; in assay [10] it was 89.3%.

With `COc1ccc(-c2ccc3cc(C(=O)Nc4ccc(O)c(C(=O)/C=C/c5cc(OC)c(OC)c(OC)c5)c4)ccc3c2)cc1`, the growth in [1] was 101%; in assay [2], 92.6%; in assay [3] it was 59.6%; in [4] it was 100%; in assay [5], 96.3%; in assay [6] it was 86.6%. Besides, the growth was 91.2% in assay [7], 53.8% in [8], 69.6% in assay [9] and 60.3% in assay [10].

`O=C1OCC2=C1C(c1cccc(Cl)c1)c1cc3c(cc1N2CCO)OCO3` (stereo not given): the growth in assay [1] is 56.6%; in assay [2], 42.9%; in assay [3], 45.1%; in assay [4], 58.2%; in assay [5] it was 46.3%; in [6] it was 39.6%. Also, the growth in assay [7] was -7.88% (active); in assay [8], 9.39% (active); in assay [9] it was 26.4%; in assay [10] it was 32.5%.

Turning to `c1ccc(C(NC2CC3CCC2C3)c2ccccc2)cc1` (stereo not given), the growth in assay [1] was 96.8%; in assay [2], 94%; in [3], 65%; in [4], 95.9%; in assay [5], 98.9%; in assay [6], 87.7%. Moreover, the growth in assay [7] was 116%; in assay [8], 87.6%; in [9] it was 94%; in assay [10], 90.2%.

With `Cc1cc(C)c(CCc2cc(C)c(C)cc2C)cc1C`, the growth in assay [1] was 102%; in assay [2] it was 107%; in assay [3], 92.2%; in [4], 117%; in assay [5], 112%; in [6], 94.1%. Also, the growth is 98.7% in assay [7], 93% in [8], 90.5% in assay [9] and 90.4% in assay [10].

As to `O=C1OCC2=C1C(c1ccc(Cl)c(Cl)c1)c1cc3c(cc1N2CCO)OCCO3` (stereo not given), the growth in [1] was 42.3%; in [2], 41.7%; in assay [3], 22%; in assay [4] it was 57%; in assay [5] it was 46.2%; in assay [6] it was 34.1%. Also, the growth in [7] is -5.46% (active); in [8], 7.16% (active); in [9], 19.9%; in [10], 27.9%.

In the case of `CC(C)C[C@H](NC(=O)[C@H](Cc1cccc2ccccc12)NS(=O)(=O)c1cccc2cccnc12)B(O)O`, the growth is 6.76% (active) in assay [1]; 8.75% (active) in assay [2]; -80.2% (active) in assay [3]; -60.2% (active) in assay [4]; -3.75% (active) in assay [5]; -20.7% (active) in assay [6]. The growth in assay [7] was -36.4% (active); in assay [8], -18.8% (active); in assay [9] it was 1.17% (active); in [10], 2.44% (active).

For `COc1ccc2c(c1)-c1c(c3cc(OC)ccc3n(CCN(C)C)c1=O)C2=O`, the growth in [1] was 34.5%; in assay [2] it was 24.6%; in assay [3], -24.7% (active); in assay [4] it was -2.26% (active); in [5], 8.27% (active); in [6], 1.94% (active). Besides, the growth in assay [7] was 48.6%; in assay [8], 3.78% (active); in assay [9] it was 1.5% (active); in assay [10] it was -12.4% (active).

`N=c1c2c(-c3ccccc3)c(-c3ccccc3)n(Cc3ccccc3)c2ncn1CCCO`: the growth in assay [1] was 36.5%; in assay [2] it was 40.3%; in assay [3], -0.199% (active); in assay [4], 35.4%; in [5], 26.1%; in [6] it was 13.9%. In addition, the growth is 17.6% in [7], 28.9% in [8], -10.9% (active) in assay [9] and -33.5% (active) in assay [10].

As for `COc1ccc(N2C(=O)C3c4[nH]c5ccc(OCc6ccccc6)cc5c4C4CCC(C(C)C)CC4C3C2=O)cc1` (stereo not given), the growth in [1] was 115%; in assay [2], 103%; in [3], 91.7%; in assay [4] it was 116%; in [5] it was 3.44% (active); in assay [6] it was 94%. The growth was 105% in assay [7], 71.9% in [8], 30.8% in assay [9] and 64.6% in assay [10].

On to `Cc1nc2oc3ccccc3c(=O)c2cc1C(=O)NCc1ccccc1`, for which the growth in assay [1] was 69.3%; in assay [2], 99%; in [3], 63.3%; in [4] it was 87.6%; in assay [5] it was 63.3%; in assay [6] it was 52%. Further, the growth in assay [7] was 92.5%; in [8] it was 76.9%; in assay [9] it was 66.7%; in assay [10], 69.7%.

Consider `C=C(C(=O)c1ccccc1)C(NC(C)(C)C)c1ccccc1` (stereo not given), for which the growth in assay [1] was 52.3%; in assay [2], 2.42% (active); in assay [3], -51.7% (active); in assay [4], 9.63% (active); in assay [5] it was -59.4% (active); in assay [6], 6.9% (active). The growth was 94.1% in assay [7], 5.75% (active) in assay [8], 4.36% (active) in assay [9] and -17.7% (active) in assay [10].

For the compound `CC[C@H]1CCC/C=C/[C@@H]2C[C@H](O)C[C@H]2[C@H](O)/C=C/C(=O)O1`, the growth in assay [1] was -1.36% (active); in assay [2], 3.46% (active); in assay [3], -9.94% (active); in [4], -48% (active); in assay [5], 0.373% (active); in assay [6], -0.599% (active). Moreover, the growth in assay [7] is -45.3% (active); in [8], 7.71% (active); in assay [9] it was 0.81% (active); in assay [10], 2.29% (active).

(Values after PubChem BioAssay (NCI).)
